Results from PubChem BioAssay AID581 (PCMD, 2007).
In all, about 62,000 compounds went through this assay and about 95 (0.2%) were called active.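 The calls were made as follows: active = inhibition above 20% in each of the two mixture wells holding the compound; inactive = inhibition of 20% or less in either well.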 Only a selection was taken, and actives are over-represented in it overall.

What follows are molecules tested against Cathepsin G (Homo sapiens) (UniProt P08311) (assay: human cathepsin G inhibitors, primary screen, biochemical, pooled compound mixtures, AMC fluorescence (AID 581;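 also: 0% = enzyme control without mixture and 100% = blank lacking enzyme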)). Conditions: purified enzyme, AMC-tetrapeptide fluorescence, stronger effect = higher value, screened at 5 µM (by protocol).
Chain of Cathepsin G (Homo sapiens) (P08311 21-244 limits assumed): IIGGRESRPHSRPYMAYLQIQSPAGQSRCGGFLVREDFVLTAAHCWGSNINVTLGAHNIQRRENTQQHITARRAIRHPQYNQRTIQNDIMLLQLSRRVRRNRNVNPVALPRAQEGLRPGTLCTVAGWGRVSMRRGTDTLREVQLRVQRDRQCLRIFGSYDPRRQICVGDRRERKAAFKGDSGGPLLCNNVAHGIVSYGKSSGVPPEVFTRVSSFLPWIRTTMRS

inhibition, inactive:
O=C(CCN1C(=O)COc2ccccc21)NCCCN1CCN(c2ccc(F)cc2)CC1 -3.54%
COc1ncnc2c1N=C1CC(C)(C)CC(N)=C1S2 -6.43%
O=C(Nc1cc(=O)[nH]c2ncnn12)c1ccccc1Cl -3.08%
CC1(C)CC(=O)c2cc(OCC(=O)NCC3CCCO3)ccc2O1 (stereo not drawn) 4.79%
O=C(CCCN1C(=O)CSc2ncccc21)N1CCN(c2cccc(C(F)(F)F)c2)CC1 1.22%
O=C(CCCn1c(=O)oc2ccccc21)Nc1cccnc1 -1.41%
CCCNC(=O)Nc1ccccc1C(=O)Nc1ccc(OC)cc1 4.04%
O=C(O)CN1C(=O)CC(Cc2ccccc2)C1=O (stereo not drawn) -0.115%
COc1ccc(C2CC(c3ccccc3)Nc3ncnn32)cc1 (stereo not drawn) -0.07%
COc1ccc(C2C(C#N)=C(N)Oc3n[nH]c(C)c32)cc1CN1CCN(c2ccc(F)cc2)CC1 (stereo not drawn) -3.59%
COC(=O)c1ccc(OC(=O)c2nn(C)cc2Cl)c(OC)c1 1.08%
COc1ccc(OCCCON2C(=O)c3ccccc3C2=O)cc1 -4.08%
CC(=O)N(CC1CCCO1)C1(C(=O)NC2CCCC2)CCCCC1 (stereo not drawn) 10.3%
O=C(CSc1nnc(-c2ccoc2)o1)N1CCOCC1 1.64%
Cc1cccc(NC(=O)C2CCN(S(=O)(=O)c3cccc4cccnc34)CC2)c1 10.6%
COCCOC(=O)C1=C(C)Nc2nc(C)nn2C1c1ccccc1 (stereo not drawn) -6.8%
O=c1ccn(Cc2ccccc2Cl)cc1 -1.12%
COc1cc2[nH]c(=S)n(Cc3ccc(C)o3)c(=O)c2cc1OC -0.64%
O=C(CCN1C(=O)C2C3C=CC(C3)C2C1=O)Nc1ccccc1F (stereo not drawn) 6.93%
Nc1c(C(=O)NCc2ccccc2)nnn1Cc1cccc(Cl)c1 -2.37%
Cn1cccc1Cc1nnc(SCC(=O)NCc2ccc3c(c2)OCO3)n1CCc1ccccc1 10.5%
COc1ccc(CC(=O)n2nc(-c3cccnc3)nc2N)cc1 14.7%
NC(=O)c1ccccc1NC(=O)c1ccccc1F 1.67%
O=C(Cn1nc(Cc2cccnc2)c2ccccc2c1=O)NCC1COc2ccccc2O1 (stereo not drawn) 8.5%
CCN1CCN(C(=O)c2ccccc2N(C)S(=O)(=O)c2ccc(C)cc2)CC1 3.35%
CCN(CC(=O)Nc1ccc2c(c1)OCCO2)Cc1cc(=O)oc2cc(C)c(C)cc12 1.52%
CC(=O)CCS(=O)(=O)c1ccc(C)c(C)c1 -14.8%
COc1ccc(CCN=C2SCC(=O)N2C)cc1OC 11.6%
CN(C)c1cc(N)c2ccccc2n1 (tested in a mixture with another compound) 2.17%
Cn1c(SCc2c(F)cccc2Cl)nnc1-c1cnccn1 3.17%
CCOC(=O)N1CCN(C(=O)c2ccc(CN(c3ccc(C)c(C)c3)S(C)(=O)=O)cc2)CC1 11.3%
Cc1cccc(NC(=O)CSc2nnc(CCCCCNC(=O)OC(C)(C)C)o2)c1C 6.06%
Cc1ccc(N2C(=O)c3oc4ccccc4c(=O)c3C2c2cccnc2)nc1 (stereo not drawn) 10.5%
CCCOc1ccc(N2CC(C(=O)Nc3ccccn3)CC2=O)cc1 (stereo not drawn) 1.22%
O=C(COc1ccccc1Cl)Nn1cnnc1 3.79%
O=C(NCCCN1CCCCCC1)c1ccc(N2CCCC2=O)cc1 1.79%
O=C(Nc1ccc2c(c1)OCO2)C1CC(c2c(F)cccc2Cl)=NO1 (stereo not drawn) 9.79%
Cc1cc(C(F)(F)F)nn1-c1nc(-c2ccco2)cc(C(F)(F)F)n1 -9.21%
COCCCN1C(=O)c2ccc(C(=O)Nc3ccc(OC)cc3OC)cc2C1=O -4.08%
CCc1nc2oc3ccccc3c(=O)c2c(=O)n1Cc1ccc(OC)cc1 -20.5%
COCCn1c(SCC(=O)Nc2cc(Cl)ccc2OC)nc2c(c1=O)SC(C)C2 (stereo not drawn) 9.03%
Cc1ccc(-c2nc(CS(=O)CC(=O)NC3CCCC3)c(C)o2)cc1 (stereo not drawn) -3.33%
COc1ccc(Cl)cc1NC(=O)C1CC(=O)N(c2ccc(F)cc2)C1 (stereo not drawn) 8.25%
Cc1cc(=O)[nH]c(SCc2cc(Cl)ccc2OC(F)F)n1 8.17%
O=C1N=C(N2CCOCC2)CS1 -2.67%
NC(=O)C1(N2CCCCC2)CCN(C(=O)c2ccc(C#Cc3ccccc3)o2)CC1 11.6%
CCSC1=C(C#N)C(=O)n2c1cc1c2CCCC1 0.675%
Cc1ccccc1OCCC(=O)Nc1c(C)n(C)n(-c2ccccc2)c1=O 16.9%
C[C@H](NC(=O)NCCc1ccccc1)C(=O)O 2.02%
CC(C)C(=O)Nc1cccc(C(=O)Nc2ccc3c(c2)OCO3)c1 10.1%
Cc1nnc(NC2=NCCCCC2)o1 -1.69%
C1=C(N2CCOCC2)/C(=C/c2nc3ccccc3[nH]2)CC1 12.8%
COc1ccc2occ(C(=O)c3ccc(N=C(C)N(C)C)cc3)c2c1 -7.35%
COc1ccc2nc(N3CCCC(O)C3)c(C#N)cc2c1 (stereo not drawn) 7.5%
O=C(Cn1c(-c2ccc(Cl)cc2)noc1=O)N1CCN(c2ccccc2F)CC1 7.96%
CC1(C)CC(=O)C=C(NC2CC(C)(C)NC(C)(C)C2)C1 6.34%
COc1ccc2c(c1OC)C(=O)N(c1ncn[nH]1)C2 -3.84%
N#Cc1c(/N=C/N2CCCC2)oc(-c2ccccc2)c1-c1ccccc1 9.67%
CCc1nc(Nc2ccc3nccnc3c2)c2oc3ccccc3c2n1 -2.89%
Cc1cccc(-n2c(Cc3cc(=O)[nH]c(=O)[nH]3)nnc2SC(C)C)c1 10.3%
Cc1noc(C)c1C(=O)Nc1ccccn1 -18.6%
CCN(CC)C(=O)C1CCC(C)(C(=O)O)C1(C)C (stereo not drawn) 11.2%
COc1ccc(N2C(=O)C3CCCN3C2c2cccc(OC)c2)cc1 (stereo not drawn) -5.7%
COc1cccc(C2/C(=C(/O)c3ccncc3)C(=O)C(=O)N2CCCN(C)C)c1 (stereo not drawn) 6.68%
CSc1ccc(-c2c(C#N)c(N)nc3c2c(C)nn3-c2ccccc2)cc1 5.96%
Cc1cc(C)c(C)c(S(=O)(=O)Nc2ccc(O)cc2)c1C -0.38%
CCOC(=O)CSc1nnc(-c2ccncc2)o1 7.88%
c1cc(-n2cnnn2)ccc1NC1=NCCC1 -2.07%
CCCCNC(=O)CSc1nccn1Cc1ccccc1 -4.63%
COc1ccc(OC)c(NC(=O)CN2CCN(C(=O)c3ccco3)CC2)c1 9.79%
COc1ccccc1N1CCN(CCCCOc2ccc(F)cc2)CC1 13.1%
COc1ccc(C)c2sc(=NC(=O)c3ccc(C#N)cc3)n(C)c12 1.85%
Cc1ccc(S(=O)(=O)N2CCN(Cc3cccc(C)c3O)CC2)cc1 2.48%
O=C(O)C1CC=C(Cl)CC1C(=O)NCc1ccccc1 (stereo not drawn) 12.7%
Cc1cc(NC(=O)CN2CCC(O)(c3cccc(F)c3)CC2)no1 5.96%
CC1C=CCC2C(=O)N(c3cccc(C(=O)N4CCCCCC4)c3)C(=O)C12 (stereo not drawn) 9.22%
CCC(=O)N1CCc2cc(S(=O)(=O)NC(C(=O)N3CCc4ccccc4C3)C(C)C)ccc21 (stereo not drawn) 4.46%
c1ccc2c(c1)OCC(c1nn3cnnc3s1)O2 (stereo not drawn) 1.56%
O=C(c1ccco1)N1CCN(C(=O)C2CC(c3ccc(F)cc3)=NO2)CC1 (stereo not drawn) 2.3%
O=C(CSc1nnc(-c2ccco2)n1CC1CCCO1)c1ccccc1 (stereo not drawn) 10.9%
COc1ccccc1C(=O)n1nc(-c2ccccc2)nc1N 7.93%
CN(Cc1ccccc1)C(=O)CCNC(=O)Cn1cnc2ccccc2c1=O -3.7%
Cc1cc(Br)ccc1NC(=O)C1CCCO1 (stereo not drawn) 9.61%
CSc1nsc(SC)c1NC(=O)OC1CCCCC1 7.19%
COc1ccc(N(Cc2cc3cc(OC)ccc3[nH]c2=O)S(C)(=O)=O)cc1 -3.1%
O=C(O)CSC(NC(=O)c1cccnc1)(C(F)(F)F)C(F)(F)F 4.23%
NC(=O)CCCC1=NS(=O)(=O)c2ccccc2N1 4.5%
CCOC(=O)c1ccc(NC(=O)Cn2nnc(-c3ccc(C)cc3)n2)cc1 -7.1%
CCC(C)n1[nH]c(=O)cc1N (stereo not drawn) 0.53%
Cn1c(CC(=O)Nc2ccccc2)nnc1SCC(=O)c1ccccc1 -0.18%
CCOc1cc(CO)ccc1OCC(=O)N1CCCCC1 4.5%
COC(=O)c1cc(NC(=O)CN2CCC(C(N)=O)(N3CCCCC3)CC2)cc(C(=O)OC)c1 -6.63%
CN(C)c1ccnc2sc3c(=O)n(Cc4ccccc4)cnc3c12 -4.39%
COc1ccc2nc(NC(=O)c3ccc(Br)s3)sc2c1 10.8%
CC(=O)N1C(=O)C2(Nc3ccccc3N2)c2ccccc21 -1.99%
COc1ccc2c(c1)CCc1c(C(=O)N3CCCC3)noc1-2 18.8%
Cc1nc(-c2ccc(NC(=O)c3cccs3)cc2)cs1 8.02%
Cc1ccc(-n2c(N)c(C(=O)N3CCOCC3)sc2=S)c(C)c1 11.4%
O=C1CCc2cc(S(=O)(=O)N3CCC(C(=O)NCc4ccccc4Cl)CC3)ccc2N1 11%
CC1CCCC(C)N1C(=O)CN1CCN(c2nc(-c3ccc(F)cc3)cs2)CC1 (stereo not drawn) -39.9%
Cc1ccccc1CSc1nnc(-c2cccnc2)n1N 14.2%
CCOC(=O)c1c(NC(=O)CSc2nnc(Cc3csc(N)n3)n2C)sc(C)c1C -4.19%
CCCCn1nc(C(=O)N2CCc3ccccc32)c2ccccc2c1=O -0.085%
CC1(C)CC(=O)C(C=NCCC2=CCCCC2)=C(O)C1 6.17%
CCOC(=O)CNC(=O)CSc1nnc(-c2cccc(OC)c2)n1CC -5.21%
CCCN1Cc2cccc(C(=O)NCc3ccccc3)c2C1=O -0.625%
CCOc1ccc(C(=O)N(Cc2ccc(N(C)C)cc2)C2CCS(=O)(=O)C2)cc1 (stereo not drawn) 7.67%
COc1cc(Br)cc(/C=N/c2ncn[nH]2)c1O 10.2%
